In PubChem BioAssay one finds z-score and composite z-score data, which are given here for ten molecules.

The nature of test [1]: HepG2 liver cancer cell viability effects, profiling panel, resazurin fluorescence, 24 h, PK04 Diversity Set (AID 1172). Note: test concentration not given here. To be noted: higher = more signal. For orientation: Resazurin is reduced to fluorescent resorufin, in cell work by metabolically active cells.
Test [2] in a line: basal S. cerevisiae growth modulation, no modifier, primary screen, OD600, strain BY4716, 24 h, basal condition (AID 1173). To be noted: OD600, 24 h, higher = more signal, called active from +8 up or from −8 down.
Test [3] in a line: MM1S myeloma cell viability, profiling panel, resazurin fluorescence, basal, 24 h, PK04 Diversity Set (AID 1174). Note: test concentration not given here. To be noted: higher = more signal, called active from +8 up or from −8 down.
The target in test [4] is Dihydroorotate dehydrogenase (quinone), mitochondrial (Plasmodium falciparum (isolate 3D7)) (UniProt Q08210). The test is described as follows: PfDHODH enzyme inhibitors, primary screen, biochemical, C-terminal His tag, absorbance 600 nm (AID 1175).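 Note: recombinant parasite enzyme with a five histidine tag at its C terminus; test concentration not given here.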 To be noted: DCIP absorbance 600 nm, higher = more signal, called active from +8 up or from −8 down.
Test [5] in a line: P. aeruginosa biofilm formation inhibitors, primary screen, strain PAO1, LB-PBS medium, absorbance 600 nm (AID 1176). Note: test concentration not given here. The note with it: P. aeruginosa PAO1 growth/biofilm, A600, 12 h; higher = more signal.
Test [6] can be described thus: S. cerevisiae RM11-1a growth modifiers, primary screen, strain RM11-1a, OD600, basal, 24 h (AID 1177).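 Note: cultures grown under basal conditions with no added stressor; test concentration not given here.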 The note with it: OD600, 24 h, higher = more signal, called active from +8 up or from −8 down.
Test [7] in a line: E. coli acrAB mutant growth effects, primary screen, E. coli filamentation inducers, strain DRC39, OD650, 24 h (AID 1178).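 Note: growth measured as culture turbidity by optical density at 650 nm; test concentration not given here.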 To be noted: higher = more signal, called active from +8 up or from −8 down.
A short description of test [8]: E. coli acrAB mutant growth effects, primary screen, E. coli filamentation inducers, strain DRC39, OD650, 48 h (AID 1179).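 Note: screen aims at cell division blockers that make cells filament.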 The note with it: E. coli DRC39 delta-acrAB growth, higher = more signal, called active from +8 up or from −8 down.
Test [9] is described as follows: RPMI8226 myeloma cell viability, profiling panel, resazurin fluorescence, basal, 24 h, PK04 Diversity Set (AID 1180).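 Note: RPMI8826 multiple myeloma cell line at 5000 cells per well; test concentration not given here.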 To be noted: higher = more signal.
Test [10] addresses E3 ubiquitin-protein ligase XIAP (Homo sapiens) (UniProt P98170). The test can be described thus: XIAP binders, primary screen, biophysical, small-molecule microarray, fluorescence 635 nm (AID 1181).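 Note: score merges 667 nm emission and signal to noise over triplicate slides.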 The note with it: small-molecule microarray binding, higher = more signal.

Calls of active or inactive are those of the source. Unless noted, the rule behind the calls is not given here.

Dihydroorotate dehydrogenase (quinone), mitochondrial (Plasmodium falciparum (isolate 3D7)), sequence (Q08210 whole entry, looked up): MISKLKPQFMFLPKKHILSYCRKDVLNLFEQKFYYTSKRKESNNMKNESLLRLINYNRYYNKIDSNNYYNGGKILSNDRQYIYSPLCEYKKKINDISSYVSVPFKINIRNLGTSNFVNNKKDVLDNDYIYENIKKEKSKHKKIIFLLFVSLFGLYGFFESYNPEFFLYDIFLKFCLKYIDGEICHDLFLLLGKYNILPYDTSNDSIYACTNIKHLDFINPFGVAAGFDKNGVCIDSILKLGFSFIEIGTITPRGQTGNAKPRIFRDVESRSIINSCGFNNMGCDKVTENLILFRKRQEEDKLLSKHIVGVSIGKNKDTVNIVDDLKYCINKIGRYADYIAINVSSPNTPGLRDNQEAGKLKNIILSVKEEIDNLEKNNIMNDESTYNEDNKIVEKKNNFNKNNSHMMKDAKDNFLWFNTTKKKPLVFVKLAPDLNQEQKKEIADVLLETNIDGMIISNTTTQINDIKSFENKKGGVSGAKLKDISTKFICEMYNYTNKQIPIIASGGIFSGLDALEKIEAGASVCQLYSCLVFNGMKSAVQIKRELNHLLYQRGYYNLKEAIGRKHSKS
E3 ubiquitin-protein ligase XIAP (Homo sapiens), sequence (P98170 whole entry, looked up): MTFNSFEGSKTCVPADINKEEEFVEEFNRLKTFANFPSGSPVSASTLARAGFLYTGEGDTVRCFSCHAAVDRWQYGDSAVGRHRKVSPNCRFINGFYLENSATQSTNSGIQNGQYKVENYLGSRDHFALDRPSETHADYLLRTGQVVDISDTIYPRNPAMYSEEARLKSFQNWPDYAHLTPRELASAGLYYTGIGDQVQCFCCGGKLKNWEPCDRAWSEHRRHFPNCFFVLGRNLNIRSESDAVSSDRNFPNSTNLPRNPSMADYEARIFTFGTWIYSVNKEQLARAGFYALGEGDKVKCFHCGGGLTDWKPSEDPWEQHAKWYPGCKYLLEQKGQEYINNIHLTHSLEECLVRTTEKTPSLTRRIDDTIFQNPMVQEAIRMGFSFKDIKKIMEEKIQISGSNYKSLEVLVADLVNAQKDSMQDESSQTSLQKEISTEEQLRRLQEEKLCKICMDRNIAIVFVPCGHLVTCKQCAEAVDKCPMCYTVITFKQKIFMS

Turning to `CC(C)(C)OC(=O)CC[C@@]1(C(=O)NCCN2CCOCC2)N=C(c2ccc(OCCCO)cc2)O[C@@H]1c1ccccc1N=[N+]=[N-]`, the z-score was -0.583 in test [1]; -0.643 (inactive) in test [2]; -1.76 (inactive) in [3]; 0.41 (inactive) in test [5]; 0.0002 (inactive) in [6]; -0.0723 (inactive) in [7]. Also, the z-score in test [8] was -0.169 (inactive); in test [9] it was -0.601. For the same molecule, the composite z-score in test [4] was -0.462 (inactive); in [10] it was 0.0877.
As to `CCCCC=C[C@@H](NC(=O)Oc1cccc(C(F)(F)F)c1)c1ccccc1`, the z-score was -1.68 in test [1]; 1.74 (inactive) in [2]; -2.06 (inactive) in test [3]; 2.62 (inactive) in test [5]; 1.37 (inactive) in test [6]; -0.844 (inactive) in test [7]. Besides, the results for the z-score in test [8] and in [9] were -0.665 (inactive) and -2.1, respectively. Besides, the composite z-score was -3.25 (inactive) in test [4] and 0.0748 in test [10].
Take `O=C1O[C@H](c2ccccc2)[C@H](c2ccccc2)N2[C@H]1[C@@H](C(=O)Nc1nc3ccccc3s1)[C@]1(C(=O)Nc3ccc(C#CCCO)cc31)[C@H]2c1ccc(OCCO)cc1`: the z-score in test [1] was -0.251; in test [2], 1.2 (inactive); in test [3], 0.527 (inactive); in [5], 1.85 (inactive); in [6], 1.67 (inactive); in test [7], -0.567 (inactive). The z-score in test [8] is 0.161 (inactive); in [9], -1.3. Besides, the composite z-score was -1.6 (inactive) in [4] and 0.0637 in test [10].
Regarding `COCCOC(=O)N1C(=O)[C@@]2(c3cc(C#CC4=CCCCC4)ccc31)[C@H](C(=O)Nc1nc3ccccc3s1)[C@H]1C(=O)O[C@H](c3ccccc3)[C@H](c3ccccc3)N1[C@@H]2c1ccccc1OCCO`, the z-score was 0.444 in test [1]; 0.794 (inactive) in [2]; -0.386 (inactive) in test [3]; 1.16 (inactive) in test [5]; 1.99 (inactive) in test [6]; -0.653 (inactive) in test [7]. Moreover, the z-score was -0.883 (inactive) in [8] and -0.575 in [9]. The figures for the composite z-score in [4] and in test [10] were 1.37 (inactive) and -0.05, respectively.
On to `COC(=O)[C@@]1(Cc2ccc(F)cc2)[C@H]2c3cc(C(=O)N(C)C)n(Cc4nc5ccccc5[nH]4)c3C[C@H]2CN1C(=O)c1ccccc1`, for which the z-score in [1] is 0.455; in test [2], 0.681 (inactive); in test [3] it was -0.534 (inactive); in [5], 0.315 (inactive); in test [6] it was 0.22 (inactive); in test [7], -0.0051 (inactive). The z-score was 0.12 (inactive) in [8] and -0.187 in [9]. Further, the composite z-score in test [4] is 0.0187 (inactive); in [10], 0.338.
As for `O=C1c2ccccc2[C@](Cc2ccccc2I)(C(=O)NC2CC2)[C@H](c2ccc(CO)cc2)N1Cc1ccccc1`, the z-score in [1] is 0.621; in [2] it was 0.401 (inactive); in test [3], 0.414 (inactive); in test [5], 0.14 (inactive); in [6], -0.377 (inactive); in [7], -0.0358 (inactive). The figures for the z-score in [8] and in test [9] were 0.0388 (inactive) and 0.535, respectively. For the same molecule, the composite z-score was 0.159 (inactive) in test [4] and -0.0663 in test [10].
Consider `C#CCNC(=O)[C@H](Cc1ccccc1)NC(=O)CCC(=O)O`, for which the z-score in test [1] was -0.487; in [2] it was -0.734 (inactive); in [3], -0.135 (inactive); in test [5] it was 0.927 (inactive); in [6], -0.051 (inactive); in [7] it was -0.306 (inactive). The z-score was -0.125 (inactive) in test [8] and -1.28 in [9]. For the same molecule, the composite z-score in [4] is 0.139 (inactive); in [10], -0.239.
On to `[N-]=[N+]=NCc1ccccc1C[C@]1(C(=O)O)N=C(c2ccc(OCCCO)cc2)O[C@H]1c1ccccc1N=[N+]=[N-]`, for which the z-score in [1] was -0.213; in [2], -0.496 (inactive); in test [3], -1.43 (inactive); in [5] it was -0.043 (inactive); in [6], 1.45 (inactive); in test [7], 0.989 (inactive). Also, the results for the z-score in test [8] and in test [9] were -0.0775 (inactive) and -1.82, respectively. The composite z-score in test [4] is 2.26 (inactive); in [10], 0.0808.
With `NCCCCCNC(=O)[C@@H]1C[C@@H]2C(=O)NCC(=O)N2[C@@H]1c1ccc(O)cc1`, the z-score in test [1] was 0.0154; in test [2] it was -0.54 (inactive); in test [3], 0.236 (inactive); in test [5], 0.227 (inactive); in test [6], 0.225 (inactive); in test [7], 0.121 (inactive). Moreover, the values for the z-score in test [8] and in test [9] were 0.654 (inactive) and -0.9, respectively. Also, the figures for the composite z-score in test [4] and in [10] were -1.28 (inactive) and 0.348, respectively.
As for `CN(C)CCCNC(=O)[C@@]1(c2ccc([N+](=O)[O-])cc2)CC(=O)N(C2CCCCC2)[C@@H]1c1ccc(CO)cc1`, the z-score in [1] was -0.252; in test [2] it was -1.59 (inactive); in test [3], -0.0665 (inactive); in test [5] it was -0.177 (inactive); in test [6] it was -0.0078 (inactive); in test [7] it was 0.328 (inactive). For the same molecule, the z-score was -0.16 (inactive) in test [8] and -0.155 in test [9]. Further, the composite z-score in test [4] was 0.456 (inactive); in [10], -0.0073.
